From PubChem BioAssay (NCATS)
Records with an inconclusive call do not appear. Active and inactive are the calls of the source. The call rests on the fitted dose curve; in most records, active means well fitted curve in the direction sought with a large enough effect; inconclusive means small, poorly fitted or top-dose-only effect, or another doubt; inactive means no such curve, though single readings can be large; an effect the other way counts as inactive or inconclusive.

Legend:
[1] = qHTS of pediatric cancer cell lines to identify multiple opportunities for drug repurposing: Primary screen for OHS-50 cells (AID 1347103); further: nearly all actives have a fitted effect of over 40% in size
Summary of the method: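 Cells (500-1,000/well) rested 5 h, then received compounds for 48 h; metabolically active cells were measured by CellTiter-Glo luminescence. Final concentrations spanned up to 46 µM (MIPE, 11-point) or 0.59 nM-46 µM (NPC, 8-point) in primary screens, 11-point in follow-ups.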

[2] = qHTS of pediatric cancer cell lines to identify multiple opportunities for drug repurposing: Primary screen for RD cells (AID 1347104); further: nearly all actives have a fitted effect of over 55% in size
Summary of the method: (§1)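 Phenotypic viability qHTS, 48 h compound exposure, CellTiter-Glo luminescence read-out; multi-concentration dosing so that potency and efficacy derive directly from the primary screen's curves.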

[3] = qHTS of pediatric cancer cell lines to identify multiple opportunities for drug repurposing: Primary screen for MG 63 (6-TG R) cells (AID 1347105); further: nearly all actives have a fitted effect of over 50% in size
Summary of the method: as §1

[4] = qHTS of pediatric cancer cell lines to identify multiple opportunities for drug repurposing: Primary screen for control Hh wild type fibroblast cells (AID 1347106);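 further: series mostly up to about 46 µM; a drop in luminescence marks cytotoxicity and a rise apparent proliferation; nearly all actives have a fitted effect of over 55% in size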
Summary of the method: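 Viability after 48 h compound treatment at 37C, 500-1,000 cells/well, read as ATP luminescence with CellTiter-Glo. Primary screens used 11-point (MIPE, 0.78 nM-46 µM) or 8-point (NPC, 0.59 nM-46 µM) final concentrations; follow-up screens used 11-point dilutions.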

[5] = qHTS of pediatric cancer cell lines to identify multiple opportunities for drug repurposing: Primary screen for Rh30 cells (AID 1347107); further: series mostly up to about 46 µM; nearly all actives have a fitted effect of over 75% in size
Summary of the method: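 Cells (500-1,000/well) in growth media were settled 5 h at 37 degrees C, then given compounds for 48 h. Viability was read as CellTiter-Glo luminescence. Primary runs used MIPE at 11 points (0.78 nM-46 µM) and NPC at 8 points (0.59 nM-46 µM); follow-ups used 11 points.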

[6] = qHTS of pediatric cancer cell lines to identify multiple opportunities for drug repurposing: Primary screen for Rh41 cells (AID 1347108);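 further: series mostly up to about 46 µM; luminescence drop marks cytotoxic hits; nearly all actives have a fitted effect of over 70% in size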
Summary of the method: as §1

Measured: Potency

C[C@@H]1C[C@H]2[C@@H]3CCC4=CC(=O)C=C[C@]4(C)[C@@]3(F)[C@@H](O)C[C@]2(C)[C@@]1(O)C(=O)COC(=O)c1ccncc1
inactive: all assays above

Cc1ccc2c(Cl)cc(Cl)c(O)c2n1
inactive: all assays above

OCCc1ccccc1
inactive: all assays above

CC(C)(C)c1ccc(C(=O)CCCCl)cc1
inactive: all assays above

O=C(Oc1ccccc1)c1ccccc1O
inactive: all assays above

Cc1ccccc1N1CCN(CCc2nnc3n2CCCC3)CC1
inactive: all assays above

CC1CC(=O)NN=C1c1ccc(NCC(C)(C)NCC(O)COc2cc(Cl)ccc2C#N)cc1 (stereo unspecified)
inactive: all assays above

Cn1c(=O)c2c(ncn2CC(=O)O)n(C)c1=O
inactive: all assays above

C#CC(C)(CC)OC(=O)c1ccccc1C(=O)O (stereo unspecified)
inactive: all assays above

CCCc1ccc(OCC(=O)N2CCN(C(=O)COc3ccc(CCC)cc3OC)CC2)c(OC)c1
inactive: all assays above

Cc1cnc(NS(=O)(=O)c2ccc(N)cc2)nc1
inactive: all assays above

COc1ccc(/C(C)=C/C(=O)O)c(OC)c1
inactive: all assays above

Nc1ccc(C(=O)N2CC3CC(CN(Cc4ccccc4)C3)C2)cc1
inactive: all assays above

CN1CCN(N)CC1
inactive: all assays above

Cc1cc(C(C)(C)C)c(O)c(C(C)(C)C)c1
inactive: all assays above

COc1cc(C(=O)OC(COCCC(C)C)CN2CCOCC2)cc(OC)c1OC (stereo unspecified)
inactive: all assays above

COCCOCC(OC)OC
inactive: all assays above

Cc1cc(O)c2c(O)c3c(O)cccc3cc2c1
inactive: all assays above

CCCCC(CC)COC(=O)c1ccccc1C(=O)O (stereo unspecified)
inactive: all assays above

CCCC(CCC)(C(=O)OCC)C(=O)OCC
inactive: all assays above

CNC(=O)c1c(I)c(NC(C)=O)c(I)c(C(=O)O)c1I
inactive: all assays above

CCCc1ncc(C(=O)O)s1
inactive: all assays above

OC[C@]1(O)OC[C@@H](O)[C@H](O)[C@@H]1O
inactive: all assays above

Nc1ccc([N+](=O)[O-])c(C(F)(F)F)c1
inactive: all assays above

CN(C(=O)C(Cl)Cl)c1ccc(OC(=O)c2ccco2)cc1
inactive: all assays above

CCN(CC)CCN
inactive: all assays above

CO/N=C(/C(=O)N[C@@H]1C(=O)N2C(C(=O)[O-])=C(C[n+]3ccn4ncccc43)CS[C@H]12)c1nsc(N)n1
inactive: all assays above

CCCCCCCCCCCCCCCCCCN(C)C
inactive: all assays above

N#CC1(c2ccc(F)cc2)CCC(=O)CC1
inactive: all assays above

CCNC(=O)NCCCOc1cccc(CN2CCCCC2)c1
inactive: all assays above

CC(CC(C#N)(c1ccccc1)C(C)C)N(C)C (stereo unspecified)
inactive: all assays above
